# fixLJ activator: increases Burkholderia fixLJ two-component signaling; B. multivorans fixK-promoter GFP reporter, 18 h; stronger effect = higher value; z-score (no concentration beside the values); hit rate 0.3% among 29,000;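 active = replicate mean overnight rise in green fluorescent reporter signal, 3 or more SD over negative controls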
# Numbers stand for hits; . = inactive. This excerpt belongs to a sample that is enriched for hits.
SMILES,fixLJ activator
O=C(Cn1ncc2c3ccccc3n(Cc3ccccc3)c2c1=O)NCCc1ccc(Cl)cc1,.
Cc1nnc(SCCCNC(=O)Nc2cc3[nH]cnc3c(C)c2C)s1,.
Cc1ccccc1Cn1c2ccccc2c2cnn(CC(=O)NC3CCCCCC3)c(=O)c21,.
CCCCN1CCC(O)[C@]2(CCCN(C(=O)C3(COC)CCC3)C2)C1 (stereo partly specified),.
Cc1ccc2nc(-c3c[nH]c4ccccc34)c(Nc3ccccc3C)n2c1,.
Cc1ccc(S(=O)(=O)c2nc(-c3ccco3)oc2SCc2ccccc2Cl)cc1,.
CC(=O)N1CCc2c(nc(-c3cccnc3)nc2NCC(C)(C)C)C1,.
CCn1nc(C)c(CN(CCOC)Cc2cnc(C)cn2)c1C,.
Cc1cc2nc(C(=O)N(CCC(N)=O)CCc3ccccc3)cc(C)n2n1,.
CCCc1nc(C)cc(N2CCC3OCc4cnnn4C3C2)n1 (stereo unspecified),.
CN1CCN(c2ccc(C(=O)NC3COCC3Cc3ccnc4ccccc34)cc2)CC1 (stereo unspecified),.
COc1ccc(CNC(=O)c2ccc(CNS(=O)(=O)c3ccc(OC)cc3)cc2)cc1,.
CN(c1ccc(C(=O)NCc2noc(-c3cccs3)n2)cc1)S(C)(=O)=O,.
CCOc1cc(C(c2c(C)[nH]n(-c3ccccc3)c2=O)c2c(C)[nH]n(-c3ccccc3)c2=O)ccc1O,3.29
COCCC(=O)NC1COCC1Cc1ccnc2ccccc12 (stereo unspecified),.
Cc1ccc(Nc2c(-c3ccc(Br)o3)nc3ccccn23)cc1,.
COc1cc(C(c2c(C)[nH][nH]c2=O)c2c(C)[nH][nH]c2=O)ccc1OC(=O)c1ccccc1OC,.
Cc1ccc(Nc2c(-c3c[nH]c4ccccc34)nc3ccccn23)cc1,4.58
Nc1c(C(=O)Nc2ccc(F)c(F)c2)sc2nc(-c3ccncc3)ccc12,.
Cc1cc(C)c(Cn2c3ccccc3c3cnn(CC(=O)NCCC4=CCCCC4)c(=O)c32)c(C)c1,.
Cc1[nH]n(-c2ccccc2)c(=O)c1C(c1cc(Cl)ccc1O)c1c(C)[nH]n(-c2ccccc2)c1=O,.
CCN(CC=Cc1ccccc1)C(=O)CCc1nc(-c2ccncc2)no1,.
Nc1c(C(=O)Nc2ccccc2Br)sc2nc(-c3cccs3)ccc12,.
Cc1cc(/C=C/c2ccc3cc(N(C)C)ccc3[n+]2C)c(C)n1-c1ccccc1,4.03
Cc1ccc(CNC(=O)c2ccc(Cn3c(=O)c4ccccc4n(CC(=O)Nc4c(C)cc(C)cc4C)c3=O)cc2)cc1,.
SMILES,fixLJ activator
CCCc1cc(C(=O)N(CC)Cc2noc(CC(C)C)n2)n[nH]1,.
CCN(CC)CCCC(C)Nc1ncnc2sc(C(=O)O)c(C)c12 (stereo unspecified),.
COCc1noc(CNC(=O)c2ccc(N(C)S(C)(=O)=O)cc2)n1,3.01
O=C(O)C1CCC(C(=O)N2CCC(Oc3cccc(Cl)c3)CC2)C1 (stereo unspecified),.
Cc1ccc(NC(CNS(=O)(=O)c2ccc(Cl)cc2)c2ccccc2)cc1 (stereo unspecified),.
CC(C)C(=O)N1CCC(C(=O)NC2COCC2Cc2ccncc2)CC1 (stereo unspecified),.
Cc1cc(S(=O)(=O)NC2COCC2Cc2ccncc2)c(C)cc1Cl (stereo unspecified),.
Cc1cccc(C)c1NC(=O)Cn1c(=O)n(Cc2ccc(C(=O)NCc3ccco3)cc2)c(=O)c2sccc21,.
CC1CCC(NC(=O)Cn2ncc3c4ccccc4n(Cc4ccc(Cl)cc4)c3c2=O)CC1 (stereo unspecified),.
CCc1nn(C)c(NC(=O)N(Cc2ccsc2)CC2CCCO2)c1C (stereo unspecified),.
COc1ccc(OC)c(C(=O)N2Cc3cnc(C(C)(C)C)nc3C2)c1,.
Cc1cc(C)c(NC(=O)Cn2c(=O)n(Cc3ccc(C(=O)NCc4ccco4)cc3)c(=O)c3sccc32)c(C)c1,4.53
CS(=O)(=O)c1ccc(C(=O)N2CCN(c3ccc(Cl)cn3)CC2)cc1,.
CN(C)S(=O)(=O)N1CC2CCC(C1)C2NC(=O)CNC(=O)c1ccccc1 (stereo unspecified),.
O=C(Cn1ncc2c3ccccc3n(Cc3ccc(Cl)cc3)c2c1=O)NC1CCCCCC1,10.7
CC(C)(C)c1ccc(C2Sc3ccccc3NC3=C2C(=O)c2ccccc23)cc1 (stereo unspecified),3.48
COc1cccc(NC(CNS(=O)(=O)c2ccc(C)cc2)c2ccccc2)c1 (stereo unspecified),.
Cc1cc2nc(CCC(=O)NCc3ncc(Cl)cn3)[nH]c2cc1C,.
Cn1ccc2ccc(CN3CC4CN(C5CCOCC5)C[C@@]4(C(=O)O)C3)cc21 (stereo partly specified),.
Nc1c(C(=O)Nc2ccc(Cl)cc2F)sc2nc(-c3cccs3)ccc12,8.67
O=C(Cn1ncc2c3ccccc3n(Cc3ccc(Cl)cc3)c2c1=O)NCCC1=CCCCC1,6.41
O=C(NC1COCC1Cc1ccncc1)c1ccc(N2CCCCC2)cc1 (stereo unspecified),.
Cc1ccccc1-c1cn[nH]c1C1CCN(C(=O)C2(C(N)=O)CC2)CC1,.
COc1cccc(NC(CNS(=O)(=O)c2ccc(Cl)cc2)c2ccccc2)c1 (stereo unspecified),4.19
Cc1cccn2cc(CN3CCN(S(=O)(=O)N4CCOCC4)CC3)nc12,.
CCCCN1CC2(CCCN(C(=O)c3cc(C(F)(F)F)[nH]n3)C2)CCC1=O (stereo unspecified),.
CC1CN(c2nccc(-c3cc(C(=O)O)ccn3)n2)CC(C)O1 (stereo unspecified),.
CN1CCC(NC(=O)N(Cc2ccc3[nH]ccc3c2)C2CC2)C1 (stereo unspecified),.
O=C(CCc1cn2ccccc2n1)N(Cc1ccccn1)CC1CCCO1 (stereo unspecified),.

# Assay outcomes from PubChem BioAssay.
